S-ASM inh: blocks human secretory acid sphingomyelinase | Potency, µM (titrated, usually from 57.5 µM), for the others: at the highest dose activity change, negative = inhibition, most hits filed as inhibitors | AID 504937 | P17405 | hit rate 0.006% among 340,000 | placental ASM, HMU-PC fluorogenic substrate, 60 min
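Fluorogenic HMU-PC substrate (9 uM final) is turned over by placental ASM in 60 min at 37 C after a 10 min compound preincubation. Reaction ended by alkaline stop (pH 10), with fluorescence read at 386/447 nm.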
p53 reactivation: restores transcriptional activity of mutant p53. H1299 p53-A138V BP100-luciferase reporter, luminescence, 24 h. Potency, µM (series often up to 92.2 µM), for the others: top-dose activity change, positive = activation, actives largely listed as activators. hit rate 0.063% among 320,000. AID 504706; note: % of control where 0% means no effect; nearly all actives have a fitted effect of over 45% in size
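p53-null H1299 cells stably carrying temperature-sensitive p53-A138V and a BP100-luciferase reporter were pinned with compounds (4-point, 1:5 series) and held 24 hrs at 37 deg C. Luminescence was read 10 min after detection reagent.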
Tb PFK inh-1: blocks T. brucei phosphofructokinase. T. brucei PFK, ADP-Glo luminescence. Potency, µM (highest dose often 57.5 µM), inactives show at the highest dose activity, negative = inhibition, most hits filed as inhibitors. hit rate 0.17% among 330,000;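 note: 0% = uninhibited 1x PFK enzyme wells and -100% = no-enzyme wells; nearly all actives have a fitted effect of over 60% in size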
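Compounds were pin-transferred as a titration series up to 57 uM into substrate buffer (0.5 mM F6P, 0.1 mM ATP, pH 8.0), then 1.25 nM PFK was added and reactions ran 45 min before ADP-Glo detection.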
ERG Ets-DNA blk: ERG Ets/DNA interaction inhibition | P11308 | fluorescence polarization, His-ERG Ets domain / labelled DNA | Potency, µM (doses to about 76.9 µM), without a hit: at the highest dose FP activity, negative = inhibition, hits mostly inhibitors | hit rate 0.028% among 370,000 | AID 624246; active = well fitted inhibition curve with a large enough effect in the polarisation, with a control signal flat; inconclusive = small, poorly fitted or top-dose-only effect, or effect the other way, or a change in a side signal; inactive = no such curve, though single readings can be large or run the other way; the % refers to the polarisation;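 note: polarization taken with two DNA probes labelled with fluorescein and Texas red; % of control where 0% means no effect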
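His-tagged ERG Ets domain (1 uM in the protein solution; 300mM KCl, 50mM Tris-HCl, 1mM EDTA, 1mM DTT, pH 7.5) received compound, then a probe mix of 5 nM fluorescein-DNA and 100nM Texas-615-DNA. Fluorescence polarization was read for both dyes.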
GCN5L2 inh: blocks human GCN5L2 histone acetyltransferase; Q92830; hit rate 0.21% among 390,000; AID 504327; GCN5L2 HAT assay, ThioGlo1 CoA-SH fluorescence; Potency, µM (doses to about 58.9 µM), inactives show at the highest dose activity change, negative = inhibition, most hits filed as inhibitors; note: % is set by controls: 0 for no effect and ±100 for the full control effect
Target sequence (Q92830 whole entry, looked up): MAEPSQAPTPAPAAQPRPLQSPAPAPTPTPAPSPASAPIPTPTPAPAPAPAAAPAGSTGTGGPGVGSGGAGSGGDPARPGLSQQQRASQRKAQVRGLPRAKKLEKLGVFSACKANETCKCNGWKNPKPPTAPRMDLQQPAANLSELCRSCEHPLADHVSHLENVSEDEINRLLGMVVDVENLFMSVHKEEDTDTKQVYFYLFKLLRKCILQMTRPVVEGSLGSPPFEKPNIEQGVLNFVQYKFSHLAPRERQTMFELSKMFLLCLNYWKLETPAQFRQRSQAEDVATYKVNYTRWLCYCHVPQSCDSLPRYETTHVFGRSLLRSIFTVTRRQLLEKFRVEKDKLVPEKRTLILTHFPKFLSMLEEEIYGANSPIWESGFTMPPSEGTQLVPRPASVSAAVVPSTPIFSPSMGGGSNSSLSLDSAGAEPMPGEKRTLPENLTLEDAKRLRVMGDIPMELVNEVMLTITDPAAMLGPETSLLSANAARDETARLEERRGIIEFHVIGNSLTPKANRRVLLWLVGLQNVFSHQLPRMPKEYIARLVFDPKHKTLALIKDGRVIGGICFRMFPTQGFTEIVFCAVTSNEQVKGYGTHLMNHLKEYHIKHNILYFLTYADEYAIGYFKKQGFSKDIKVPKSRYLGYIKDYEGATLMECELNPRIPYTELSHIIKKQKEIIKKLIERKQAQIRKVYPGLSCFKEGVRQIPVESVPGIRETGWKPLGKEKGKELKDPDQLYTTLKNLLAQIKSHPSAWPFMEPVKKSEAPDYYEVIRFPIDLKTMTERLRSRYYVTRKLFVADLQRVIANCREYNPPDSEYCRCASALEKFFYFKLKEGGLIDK
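GCN5L2 (20 nM) in 50mM HEPES pH 7.5, 0.1mM EDTA, 0.01% Tween-20 preincubated 15 min with compounds at room temperature. Reaction started with H3(1-25) 75uM, acetyl-CoA 70uM, ThioGlo1 50uM; CoA-thiol fluorescence (Ex340/Em540) read at 0 and 20 min.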
A-T KAP1 phos: candidate therapy for ataxia-telangiectasia | hit rate 0.19% among 320,000 | F2112 A-T fibroblasts, KAP-1 phosphorylation AlphaLISA; neocarzinostatin DNA damage 30 min before lysis | Potency, µM (doses to about 57.5 µM), for the others: top-dose activation, hits mostly activators; note: % of control where 0% means no effect; nearly all actives have a fitted effect of over 45% in size
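ATM-like activity read as KAP-1 phosphorylation via AlphaLISA donor/acceptor antibody pairs after lysis and 6 hr at 25C. Cells were ATM-null patient fibroblasts (F2112, hTERT), dosed 60 min, then exposed to the DSB inducer NCS for 30 min.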
Tb PFK KinaseGlo: inhibits T. brucei PFK measured by ATP depletion; shares compounds with Tb PFK inh-1; Tb PFK enzyme, ATP depletion, Kinase-Glo Plus luminescence; Potency, µM (highest dose often 57.5 µM), for the others: at the top dose inhibition; hit rate 47% among 1,100; AID 504636; calls by dose curve; note: nearly all actives have a fitted effect of over 60% in size
Tb PFK inh-2: validation of T. brucei phosphofructokinase inhibitors; shares compounds with Tb PFK inh-1; purified T. brucei PFK, ADP-Glo luminescence, 45 min; Potency, µM (titrated, usually from 57.5 µM), for the others: top-dose activity change, negative = inhibition, usual class: inhibitors; hit rate 41% among 1,100; AID 504637;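 note: plate controls were full PFK enzyme control for no effect and no enzyme control for full effect; nearly all actives have a fitted effect of over 60% in size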
The depositor's hits bear a star; ? = inconclusive; · = no result shown; [ ] = remark or other dose. A selection: hits, their analogues and other compounds. The true share with any hit is near 0.55%. Unless noted, calls come from the whole dose curve; as a rule, active = well fitted curve in the direction sought with a large enough effect; inconclusive = small, poorly fitted or top-dose-only effect, or another doubt; inactive = no such curve, though single readings can be large; an effect the other way counts as inactive or inconclusive. Potency is the fitted concentration of half-maximal effect.

SMILES	S-ASM inh	p53 reactivation	Tb PFK inh-1	ERG Ets-DNA blk	GCN5L2 inh	A-T KAP1 phos	Tb PFK KinaseGlo	Tb PFK inh-2
Cc1ccc(-c2cc(C(=O)N/N=C/C(Br)=C/c3ccccc3)n[nH]2)o1	-28%	2%	?	4%	-3%	-1%	-20%	?
Cc1cc(NS(=O)(=O)c2ccc(NC(=O)COc3ccc(Cl)cc3)cc2)no1	-3%	-14%	5.4µM*	2%	1%	-5%	1.7µM*	3.8µM*
O=C(O)c1ccccc1-c1ccc(/C=c2\sc3nc4cc(Br)cnc4n3c2=O)o1	-11%	-6%	?	-16%	-2%	10%	6µM*	12µM*
CC(O)CNc1ccc([N+](=O)[O-])c2cccnc12 (configuration not stated)	-10%	-4%	0%	2%	1%	-7%	·	·
COc1cc(/C=C(\C#N)c2nc3ccccc3s2)cc([N+](=O)[O-])c1O	?	3%	?	7%	?	6%	-27%	?
N#C/C(=C\c1ccc(O)cc1)C(=O)O	10%	·	·	1%	-19%	·	·	·
c1ccc(N2CC3(CCNCC3)C2)nc1	·	·	·	·	-16%	·	·	·
C[N+]1(C)CCO[C@](O)(c2ccc(-c3ccc([C@]4(O)C[N+](C)(C)CCO4)cc3)cc2)C1	·	·	·	·	5%[21.4 µM]	·	·	·
C[C@H](NC(=O)[C@@H](N)Cc1ccc(O)cc1)C(=O)NCC(=O)N(C)[C@@H](Cc1ccccc1)C(=O)N[C@H](CO)CCS(C)=O (some centres not stated)	·	·	·	·	-3%	·	·	·
N[C@H]1C[C@H]1c1ccccc1	·	·	·	·	-1%	·	·	·
Cc1nn(C)cc1/C=N\NC(=O)c1ccc(Cn2cc(Cl)cn2)cc1	3%	7%	27µM*	-14%	-2%	8%	9.5µM*	?
O=C(CS(=O)C(c1ccccc1)c1ccccc1)NO (configuration not stated)	·	·	·	·	2%	·	·	·
CC1C(=O)OC2C1CC[C@@]1(C)C=CC(=O)[C@@]3(C)O[C@@]213 (some centres not stated)	·	·	·	·	-5%	·	·	·
O=[N+]([O-])c1ccc(CNc2cccc(F)c2)s1	9%	?	13µM*	-9%	-6%	-6%	5.4µM*	13µM*
N#Cc1ccc2ccn(CC(=O)NCc3ccco3)c2c1	1%	-1%	21µM*	3%	0%	1%	13µM*	30µM*
N=c1ccn(Cc2ccc(Cl)c(Cl)c2)cc1	4%	-10%	1.7µM*	-26%	-2%	15%	2.4µM*	5.4µM*
NCCc1c[nH]c2ccc(F)cc12	·	-4%	?	·	1%	-6%	?	?
CC(C)(O)C1C2OC(=O)C1[C@]1(O)CC3O[C@@]34C(=O)OC2[C@@]14C (some centres not stated)	·	·	·	·	6%	·	·	·
O=C(COc1ccc(S(=O)(=O)N2CCOCC2)cc1)N1CCN(Cc2ccc3c(c2)OCO3)CC1	2%	18%	0%	0%	-3%[0.501 µM]	·	·	·
CC(=O)O[C@@H]1[C@@H](O)C2OC3C=C(C)C(=O)[C@@H](O)[C@]3(CO)C1(C)C21CO1 (some centres not stated)	·	·	·	·	1%	·	·	·
O=C(O)c1cc(N2N=C(C(F)(F)F)/C(=C/C=C/c3ccco3)C2=O)ccc1Cl	-15%	0%	17µM*	21%	7.9µM*	3%	4.8µM*	5.4µM*
Cc1nc(SCc2ccc(O)c([N+](=O)[O-])c2)c([N+](=O)[O-])[nH]1	-7%	-3%	?	4%	14µM*	-3%	6%	-2%
CSc1ccc(Cl)c(C(=O)OCC(=O)N2CCN(C(=O)c3ccco3)CC2)c1	3%	-9%	?	-8%	-10%	-4%	·	·
O=C(CN1CCCCC1)c1cccc(Br)c1	2%	22%	5%	-12%	30%	-1%	·	·
O=C1N=c2ccccc2=C1c1sc(Nc2ccc(O)cc2)nc1O	?	?	?	2%	?	1%	-3%	15%
SMILES	S-ASM inh	p53 reactivation	Tb PFK inh-1	ERG Ets-DNA blk	GCN5L2 inh	A-T KAP1 phos	Tb PFK KinaseGlo	Tb PFK inh-2
Oc1cc2c(cc1O)[C@@H](c1ccccc1)CNCC2	8%	12%	12µM*	-2%	1%	-9%	1.9µM*	4.8µM*
N=c1ccn(Cc2ccc(Cl)cc2)cc1	3%	-8%	11µM*	-2%	3%	?	?	?
S=C(NCc1ccccc1)N1CCN(c2cccc(Cl)c2)CC1	-3%	-2%	27µM*	-3%	-1%	6%	24µM*	27µM*
COc1ccc(OC)c(NC(=O)COC(=O)c2cc3c(s2)CCC3)c1	55%	14%	?	2%	-3%	-4%	?	?
Cc1nc(SCc2ccc(Cl)c(Cl)c2)n[nH]1	1%	6%	21µM*	9%	-2%	4%	12µM*	?
O=[N+]([O-])c1ccc([As](=O)(O)O)cc1	·	·	·	·	-1%	·	·	·
